Tau fibril FP – qHTS for Inhibitors of Tau Fibril Formation, Fluorescence Polarization; Microtubule-associated protein tau (Homo sapiens), P10636; K18 P301L tau heparin fibrillization, Alexa594 FP, 6 h; Potency, µM (titrated, usually from 57.7 µM), usual class: inhibitors; hit rate 0.39% among 280,000; AID 1468, 2008; further: nearly all actives have a fitted effect of over 55% in size
Target sequence (P10636 561-689 P618L limits assumed): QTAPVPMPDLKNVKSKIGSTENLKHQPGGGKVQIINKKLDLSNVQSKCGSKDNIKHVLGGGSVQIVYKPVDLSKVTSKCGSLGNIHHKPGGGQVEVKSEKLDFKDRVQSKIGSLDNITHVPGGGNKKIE
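Compound effects on tau fibrillization are measured by Alexa 594 fluorescence polarization (ex 555, em 632 nm). K18 P301L tau is used at 15 uM with 0.24 uM labeled tracer, and 20 uM heparin induces aggregation over 6 hr at 37 C.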
Coupling enz – qHTS Assay for Inhibitors of Fructose-1,6-bisphosphate Aldolase from Giardia Lamblia: Coupling assay counterscreen; coupling enzyme system counterscreen, AmpLite Red fluorescence; AID 2472, 2010; hit rate 0.67% among 290,000; activity change, negative = inhibition, % at 58.2 µM, hits read low; in the data active means activity change below about -30%
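Compounds tested against the coupling enzymes alone at 57.5 uM final; readout was AmpLite Red fluorescence (525/598 nm) after 20 min at RT.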
Tau fluor cs – Counterscreen qHTS for Inhibitors of Tau Fibril Formation, Fluorescence Polarization; tau K18 P301L Alexa594 fluorescence, heparin fibrillization; AID 1463, 2008; Potency, µM (highest dose often 57.7 µM); hit rate 0.93% among 280,000; further: nearly all actives have a fitted effect of over 55% in size
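Human K18 P301L tau (15 uM unlabeled plus 0.24 uM Alexa 594-labeled, final) in 100 mM sodium acetate pH 7 was mixed with compound and 20 uM heparin and incubated 6 hr at 37 C.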
Tau fibril ThT – qHTS for Inhibitors of Tau Fibril Formation, Thioflavin T Binding; hit rate 2.1% among 270,000; recombinant tau K18 P301L, heparin-induced fibrillization, ThT fluorescence; Potency, µM (series often up to 57.4 µM), most hits filed as inhibitors; further: nearly all actives have a fitted effect of over 55% in size
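ThT emission at 510 nm, taken 1 hr after adding 30 uM dye, quantifies aggregates formed when 20 uM heparin acts on human tau K18 P301L for 6 hr at 37 C.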
Sfp PPTase inh – qHTS Assay for Inhibitors of Bacillus subtilis Sfp phosphopantetheinyl transferase (PPTase); 4'-phosphopantetheinyl transferase ffp (Bacillus subtilis), Q9F4F7; Biochemical Sfp PPTase activity, qHTS; Potency, µM, hits mostly inhibitors; hit rate 3.5% among 310,000;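 further: the enzyme is Sfp with the accession as filed and its product quenches rhodamine fluorescence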
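With Hepes-Na pH 7.6 buffer containing 10 mM MgCl2, Sfp (15 nM) modified BHQ-2-YbbR (12.5 uM) using rhodamine-CoA (5 uM). Two reads 30 minutes apart at 525/598 nm yielded each well's rate.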
Of the large screens only hits and unclear results are named; the others gave an inactive call; [ ] = dose if it differs, or a comment. Shown are actives, neighbours in structure and some others; about 5.2% of the full set was active somewhere. Unless noted, the call rests on the fitted dose curve; in most records, active means well fitted curve in the direction sought with a large enough effect; inconclusive means small, poorly fitted or top-dose-only effect, or another doubt; inactive means no such curve, though single readings can be large; an effect the other way counts as inactive or inconclusive.

O=C1c2ccccc2C(=O)c2c(Nc3ccc(CCO)cc3)ccc(O)c21	Tau fibril FP inconclusive, Tau fluor cs 1.8µM[quencher], Tau fibril ThT 2.8µM, Sfp PPTase inh inconclusive
COc1cc(=O)n(C)c2c(OC[C@@H](O)C(C)(C)O)cccc12	none (no result: Tau fibril FP, Tau fluor cs, Tau fibril ThT)
COC(=O)c1ccc(C(NC(=O)OCc2ccccc2)/C(=C/[C@@H](C)C(=O)NCc2ccc(OC)c(O)c2)c2cccnc2)cc1 (stereo partly specified)	none
COc1ccc(NC(=O)CN(c2ccccc2OC)S(C)(=O)=O)c(OC)c1	none (no result: Coupling enz, Sfp PPTase inh)
O=[N+]([O-])c1cc2c(cc1/C=N/n1c(-c3ccccc3)n[nH]c1=S)OCO2	Tau fibril ThT inconclusive, Sfp PPTase inh 40µM
CCOC(=O)c1sc2nc3c(SCCC(=O)O)cc(C(=O)c4cc(OC)ccc4O)cn3c(=O)c2c1C	Tau fibril ThT 25µM
Cc1ccc2cc(CN(Cc3nnnn3C3CCCCC3)CC3CCCO3)c(=O)[nH]c2c1 (stereo unspecified)	none
CCC(=O)C1=C(c2ccc(OC)c(OC)c2)N(C(=O)CC)n2c(nnc2-c2ccc(C)cc2)S1	none (no result: Coupling enz, Sfp PPTase inh)
CCN(CCCNC(=O)c1nn(-c2ccc(OC)c(Cl)c2)c(=O)c2c1c1ccccc1n2C)c1cccc(C)c1	none (no result: Coupling enz, Sfp PPTase inh)
COc1ccc(NC(=O)N2CCc3nc(COc4ccccc4)c4c(c3C2)CO[C@@H](C)C4)cc1	Tau fibril ThT inconclusive
O=C(Nc1ccc(N2CCCC2)cc1)c1ccc(Br)o1	Tau fluor cs inconclusive, Tau fibril ThT 8.9µM, Sfp PPTase inh inconclusive
O=C(O)c1ccccc1N1C(=O)c2cccc3cccc(c23)C1=O	none (no result: Tau fibril FP, Tau fluor cs, Tau fibril ThT)
Cc1cc(C(=O)N/N=C/c2ccco2)n[nH]1	none
CC(C)c1nc(SCC(=O)c2ccc(F)cc2)c2ccccc2n1	Tau fibril FP inconclusive, Tau fibril ThT inconclusive, Sfp PPTase inh 32µM
COc1cc(OC)c2c(c1C(CCN1CCCC(C)C1)c1ccc(N(C)C)cc1)OC(=O)CC2c1ccc(N(C)C)cc1 (stereo unspecified)	none (no result: Tau fibril FP, Tau fluor cs, Tau fibril ThT)
COc1cc(-c2cc3n(C)c(C)c(CCC(=O)NC4CCC(C)CC4)c(=O)n3n2)cc(OC)c1OC (stereo unspecified)	none (no result: Coupling enz, Sfp PPTase inh)
CCc1ccc(NC(=O)CSc2nnc(-c3ccco3)o2)cc1	none (no result: Tau fibril FP, Coupling enz, Tau fluor cs, Tau fibril ThT)
COc1ccc2ccccc2c1C1CC(=O)N2CN(C3CCCCC3)CSC2=C1C#N (stereo unspecified)	Tau fibril FP inconclusive, Tau fibril ThT 28.2µM, Sfp PPTase inh 12.6µM
COc1ccccc1-c1ccc(SCC(=O)NCCc2ccccc2)nn1	none
COC(=O)c1ccc(C(/C=C/[C@@H](C)C(=O)N(C)C)NC(=O)OCc2ccccc2)cc1 (stereo partly specified)	none
CC1=NN(c2ccccc2)C(=O)/C1=C\c1ccc(Br)s1	Tau fluor cs inconclusive, Tau fibril ThT 13µM
NC1=NC(S)C2N=CN=C2N1 (stereo unspecified)	Sfp PPTase inh 56µM (no result: Tau fibril FP, Coupling enz, Tau fluor cs, Tau fibril ThT)
CCOC(=O)c1ccc2c(c1)N(Cc1cccc([N+](=O)[O-])c1)C(=O)c1ccccc1S2	none (no result: Coupling enz, Sfp PPTase inh)
CC1(C)Cc2c(C#N)c(N3CCN(C(=O)c4ccccc4Cl)CC3)nc(-c3ccco3)c2CS1	Tau fibril ThT inconclusive
COC(=O)CCC(=O)Nc1ccc(C)cc1OC(=O)CCC(=O)OC	Tau fibril FP inconclusive, Tau fibril ThT inconclusive, Sfp PPTase inh 79µM
Cc1cc(C2=NNC(=NC3CCCCC3)SC2)c(C)n1-c1c(C)n(C)n(-c2ccccc2)c1=O	Sfp PPTase inh inconclusive
COc1ccc(Cl)cc1NC(=O)C1CCN(S(=O)(=O)c2ccc3c(c2)CCCN3C(=O)C2CCC2)CC1	none (no result: Coupling enz, Sfp PPTase inh)
Cc1ccc(C(=O)c2coc3c2C(=O)C(=O)c2ccccc2-3)cc1	Tau fibril FP inconclusive, Coupling enz -79, Tau fluor cs inconclusive, Tau fibril ThT 2.2µM, Sfp PPTase inh 45µM
O=C(N/N=C/c1ccccc1F)c1cccc2ccccc12	none (no result: Tau fibril FP, Tau fluor cs, Tau fibril ThT)
O=C(c1ccc2nc(-c3ccco3)c(-c3ccco3)nc2c1)N1CCN(c2ncccn2)CC1	Tau fibril ThT inconclusive, Sfp PPTase inh 14µM (no result: Coupling enz)
CC(=O)N1CCc2c(sc3c2c(=O)n(-c2ccccc2)c(=O)n3CC(=O)Nc2ccccc2)C1	none (no result: Coupling enz, Sfp PPTase inh)
COc1ccc(/C=C2\CCCC(C(=O)C(F)(F)F)=C2O)cc1	Tau fibril ThT inconclusive
CCOc1ccc(C2C(C#N)=C(N)SC(N)=C2C#N)cc1OCC	Tau fluor cs inconclusive, Tau fibril ThT inconclusive, Sfp PPTase inh inconclusive
COc1ccc(-c2onc(C)c2C)cc1S(=O)(=O)N(C)Cc1ccco1	none (no result: Coupling enz, Sfp PPTase inh)
CCc1c(C)c(C#N)c2[nH]c3ccccc3n2c1=S	Tau fluor cs inconclusive, Tau fibril ThT inconclusive, Sfp PPTase inh 79µM
CC(/C=C/c1ccco1)=N\NC(=O)c1cc(C)[nH]n1	Tau fibril ThT inconclusive, Sfp PPTase inh 17.8µM
Cc1ccc(CN(C)C(=O)c2cc(COc3cccc(C(F)(F)F)c3)on2)o1	Sfp PPTase inh 20µM (no result: Tau fibril FP, Tau fluor cs, Tau fibril ThT)
CCc1ccc(S(=O)(=O)/N=C2\C=C(NS(=O)(=O)c3ccccc3)C(=O)c3ccccc32)cc1	Coupling enz -34 (no result: Tau fibril FP, Tau fluor cs, Tau fibril ThT)
CC(C)CNC(=O)COC(=O)c1c2c(nc3ccccc13)/C(=C/c1cccs1)CC2	Tau fluor cs inconclusive, Tau fibril ThT inconclusive, Sfp PPTase inh 45µM
CCc1ccc(NC(=O)CSc2ncc(S(=O)(=O)c3cc(C)ccc3C)c(=O)[nH]2)cc1	none (no result: Coupling enz, Sfp PPTase inh)
Oc1cccc2c(NC(=S)Nc3ccc(OC(F)F)cc3)cccc12	Tau fibril FP inconclusive, Coupling enz -48, Tau fluor cs 16µM[quencher], Tau fibril ThT 11µM, Sfp PPTase inh 56µM
CC(C)c1ccc(C2CC(=O)N3CN(Cc4ccco4)CSC3=C2C#N)cc1 (stereo unspecified)	Tau fibril FP inconclusive, Tau fibril ThT 22.4µM, Sfp PPTase inh 2.24µM
CC1=NN(c2ccccc2)C(=O)/C1=C/c1cccs1	Tau fibril ThT inconclusive
O=C(CSc1nnc(-c2ccco2)n1Cc1ccccc1)c1ccccc1	Sfp PPTase inh 56µM
Cc1ccc(NC(=O)C2=C(c3ccccc3)S(=O)(=O)CCS2(=O)=O)cc1	Tau fibril FP 28.2µM, Tau fibril ThT 28.2µM, Sfp PPTase inh 15.8µM
O=C(CSc1ccccn1)Nc1nonc1[N+](=O)[O-]	Sfp PPTase inh 44.7µM (no result: Tau fibril FP, Coupling enz, Tau fluor cs, Tau fibril ThT)
C/C(CCC(=O)OC[C@@H]1O[C@H](C#Cc2ccccc2)C=C[C@@H]1Oc1ccc(C)cc1)=N/O[C@@H](C)c1cn([C@H]2COC[C@H]2O)nn1	none
Nc1ccc(-c2cc(-c3cccc(N)c3)nc(-c3ccccc3)n2)cc1	Tau fluor cs 3.55µM[quencher], Tau fibril ThT inconclusive
CCOc1ccccc1C1C(C#N)=C(N)SC(N)=C1C#N	Coupling enz -31, Tau fibril ThT inconclusive, Sfp PPTase inh 45µM
NC(=O)c1cccc(-c2cc(Nc3ccc(OC(F)(F)F)cc3)ncn2)c1	Tau fibril FP 28µM, Tau fluor cs inconclusive, Tau fibril ThT inconclusive
O=C(O)/C(=C\c1cn(-c2ccccc2)nc1-c1ccc(Cl)cc1)NC(=O)c1ccccc1	none
CC(/C=N/n1c(-c2ccc(C)cc2)n[nH]c1=S)=C\c1ccco1	Sfp PPTase inh 50µM
Cc1cccc(OCCn2c(=S)[nH]c3ccccc32)c1	Sfp PPTase inh 6.3µM
